Assay outcomes: PubChem BioAssay, several laboratories
GRK2 aptamer HTS = compounds blocking aptamer binding on GRK2 – biochemical, human GRK2, bead flow cytometry, HTS, primary screen; Beta-adrenergic receptor kinase 1 (Homo sapiens), P25098; FAM-aptamer displacement from GRK2; inhibition of aptamer binding, % at 10 µM; hit rate 0.59% among 330,000; AID 488847, 2010;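 active = inhibition of aptamer binding above 40%, roughly 3 SD of noise, on plates passing a quality check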;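 note: median bead fluorescence of bound FAM aptamer so fluorescent compounds give negative values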
VLA-4 inh = inhibition in human VLA-4 binding assay, primary screen, VLA-4 allosteric modulator project, MLPCN library, flow cytometry, VLA-4 expressing cells | inhibition, % (about 7 µM as worked out from the volumes in the protocol) | hit rate 0.2% among 330,000 | AID 2557, 2010 | ligand binding flow cytometry | Integrin alpha-4 (Homo sapiens), P13612; in the data active = inhibition above about 50%
APOBEC3A inh = APOBEC3A ssDNA deaminase inhibitors, primary screen, selectivity assay for APOBEC3G inhibitor project, biochemical, FAM/TAMRA oligo cleavage fluorescence; DNA dC->dU-editing enzyme APOBEC-3A (Homo sapiens), P31941; recombinant A3A, FAM/TAMRA ssDNA deamination fluorescence; inhibition, % at 20 µM; hit rate 0.41% among 330,000; AID 493011, 2011;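 active = at least 40% inhibition at 20 µM here, with at most 30% in a related deaminase screen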
APOBEC3G inh = APOBEC3G DNA deaminase inhibitors, primary screen, biochemical, fluorescence, single-stranded DNA substrate, uHTS; DNA dC->dU-editing enzyme APOBEC-3G (Homo sapiens), Q9HC16; recombinant A3G, ssDNA deamination FAM/TAMRA fluorescence; inhibition, % at 20 µM; hit rate 0.28% among 330,000;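 active = inhibition of at least 40% at 20 µM, with no more than 30% in the related APOBEC3A deaminase screen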
GRK2 CP1 = GRK2 aptamer-displacing inhibitors, retest, confirmation, biochemical, cherry pick 1, bead flow cytometry; aptamer displacement, % at 10 µM; bead-bound GRK2, FAM-aptamer displacement; hit rate 4% among 2,000; AID 504451, 2011; shares compounds with GRK2 aptamer HTS;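 active = aptamer displacement above 40%, near three times the noise of non-fluorescent compounds, on plates passing quality checks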;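 note: negative values mostly reflect intrinsic compound fluorescence rather than true enhancement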
Aptamer quench 1 = fluorescent aptamer quenching in GRK2 counter-screen dose response; shares compounds with GRK2 aptamer HTS; Fluorescent RNA aptamer beads, flow cytometry; hits give high values; fluorescence change (kMESF span), kMESF (test concentration not listed); 110 tested, under 10 active; AID 504521;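 active = compounds whose bead fluorescence drops by more than 37 kMESF across the dose range, marking them as dye quenchers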
Aptamer quench SP = counter-screen for GRK2 aptamer inhibitors: fluorescent aptamer quenchers; shares compounds with GRK2 aptamer HTS; Carboxyfluorescein RNA aptamer on beads, flow cytometry quenching; hits give low values; fluorescence response (% of DMSO), % at 10 µM; 2,000 tested, under 10 active; AID 504580;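 active = compounds that quench the bead-bound fluorescent RNA probe, cutting fluorescence to under half of the solvent control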;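 note: counterscreen run without GRK2 so only probe quenching by compound is measured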
GRK2 CP2 = GRK2 aptamer-displacing inhibitors, hit retest, confirmation, biochemical, cherry pick 2, bead flow cytometry; shares compounds with GRK2 aptamer HTS; 360 tested, under 10 active; inhibition of aptamer binding, % at 10 µM; bead-bound GRK2, FAM-aptamer displacement; AID 504782, 2011;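 active = inhibition of aptamer binding above 40%, about triple the noise seen with nonglowing compounds, on plates passing quality control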;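 note: negative values mostly come from compounds that fluoresce themselves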
FAM quench SP = aptamer fluorescence quenching in GRK2 counter-screen | shares compounds with GRK2 aptamer HTS | carboxyfluorescein RNA aptamer beads, flow cytometry quenching; hits give low values | fluorescence response vs DMSO, % at 10 µM | 360 tested, under 10 active;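 active = response vs DMSO under 50%, meaning signal dropped by over half, treated as fluorescence quencher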;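 note: labelled aptamer on streptavidin beads without GRK2 as a quench counter-screen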
A number is an active result; - = inactive; . = not tested or not shown. A selection: hits, their analogues and other compounds. The true share with any hit is near 1.4%.

SMILES | GRK2 aptamer HTS | VLA-4 inh | APOBEC3A inh | APOBEC3G inh | GRK2 CP1 | Aptamer quench SP | others
Cc1cc2cc(CN3C(=O)c4ccccc4C3=O)ccc2n1C | 46.0 | - | - | - | - | -
Cc1oc(-c2cc(F)ccc2F)nc1CN(C)Cc1ccc2nccnc2c1 | - | - | - | - | . | .
O=C(CCc1ccccn1)NC1CCCc2c1cnn2-c1ccc(F)cc1F (stereo not drawn) | - | - | - | - | . | .
COC(=O)c1c(NC(=O)CN2CCN(S(=O)(=O)c3ccccc3)CC2)sc2c1CCC(C)C2 (stereo not drawn) | - | - | - | - | . | .
CCN1CCN(C(=O)c2ccc3c(c2)N(Cc2ccccc2)C(=O)c2ccccc2S3(=O)=O)CC1 | - | - | - | - | . | .
CC(C)CNC(=O)CSc1nc2nn(-c3ccccc3)c(=O)c-2c2n1CCCCC2 | - | - | - | - | - | -
COc1ccccc1/C=N/NC(=O)c1ccc(NC(=O)c2cccc([N+](=O)[O-])c2)cc1 | - | - | - | - | . | .
CCNS(=O)(=O)c1ccc(OC)c(C)c1 | - | - | - | - | . | .
C[C@H]1CN=C(N(C)C)N1CCCC1CCCC1 | 42 | - | - | - | - | -
CCN(CC)CCOC(=O)c1ccc(N/C=C(/C#N)c2nc(-c3cc4ccccc4oc3=O)cs2)cc1 | 100 | - | - | - | 97 | 38
COc1ccccc1N1CCN(C(=O)c2ccc(S(=O)(=O)N3CCCCCC3)cc2)CC1 | - | - | - | - | - | -
O=C(Cc1ccccc1)Nn1cnc2ccccc21 | 55.0 | - | - | - | - | -
COC(=O)/C=C1\N/C(=N/c2nc(C)c3cc(OC)ccc3n2)NC1=O | 55.0 | - | - | - | - | -
Cc1ccc(C2CC(=O)c3cnc(N4CCc5ccccc5C4)nc3C2)cc1 (stereo not drawn) | - | - | - | - | . | .
O=C(O)C1C2C=CC(C2)C1C(=O)Nc1ccc2c(c1)OCCO2 (stereo not drawn) | - | - | - | - | . | . | GRK2 CP2=-;FAM quench SP=-
CNC(C)C(=O)NC(C(=O)N1CCCC1C(=O)NNc1ccccc1)C(C)C (stereo not drawn) | 67.0 | - | - | - | - | -
COc1cc(CCC(=O)Nc2nccs2)cc(OC)c1OC | - | - | - | - | - | -
Cc1ccc(C(=O)Cn2ncsc2=N)cc1 | - | - | - | - | . | .
Cc1ccc(N2C(=O)N(CC(=O)Nc3ccc([N+](=O)[O-])cc3)C(=O)C2C)cc1 (stereo not drawn) | 100 | - | - | - | . | . | GRK2 CP2=-;FAM quench SP=-
COc1ccc2[nH]c3c(c2c1)CCNC3=O | - | - | - | - | . | .
CC(=O)c1ccc(NC(=S)N2CCN(C(=S)Nc3ccc(C(C)=O)cc3)C(C)C2)cc1 (stereo not drawn) | - | - | - | - | . | .
CCCNC(=O)Nc1cc(OCC)c(N2CCOCC2)cc1OCC | - | - | - | - | . | .
O=C(NCc1ccccc1)c1cccc(NC(=O)C2CCCC2)c1 | . | . | . | . | - | -
CC1CC(C)CN(CCCNC(=O)c2ccc3nc(N4CCCCC4)sc3c2)C1 (stereo not drawn) | - | - | - | - | . | .
COc1ccccc1CCC(=O)OCC(=O)Nc1c(Br)cc(C)cc1Br | - | - | - | - | . | .
SMILES | GRK2 aptamer HTS | VLA-4 inh | APOBEC3A inh | APOBEC3G inh | GRK2 CP1 | Aptamer quench SP | others
CCOc1cc(N2CCOCC2)c(OCC)cc1NC(=O)CCS(=O)(=O)c1ccc(Cl)cc1 | - | - | - | - | . | .
CCOC(=O)c1cccc(NC(=O)c2cc3ccccc3o2)c1 | - | - | - | - | . | .
O=C(CN1CCCC1)OCCCc1ccccc1 | - | - | - | - | . | .
CC(=O)N/N=C(\C)c1ccc2c(c1)OCCO2 | 72 | - | - | - | - | -
CCOC(=O)CC(NC(=O)c1cc2cc(Br)ccc2oc1=O)c1cccc([N+](=O)[O-])c1 (stereo not drawn) | 78.0 | - | - | - | . | . | GRK2 CP2=-;FAM quench SP=-
COCCNC(=O)c1ccc(N(C)S(=O)(=O)c2ccc(OC)c(OC)c2)cc1 | - | - | - | - | . | .
CC(=O)N1CC(C)Sc2ccc(S(=O)(=O)NCc3ccccc3Cl)cc21 (stereo not drawn) | - | - | - | - | . | .
CCC1=[N+](CC(=O)c2ccc(C)cc2)CCn2c(C)ccc21 | - | - | - | - | . | .
Cc1sc(NC(=O)c2ccccc2)c(C(=O)NC(C)C)c1C | - | - | - | - | . | .
O=C(Nc1ccc(Cl)c(Cl)c1)c1ccc(Cl)c(Cl)c1 | - | - | - | - | . | .
Cc1ccc(/C=N/NC(=O)NC2CCCCC2)o1 | - | - | - | - | . | .
C/C(=N\NC(=O)c1ccoc1C)c1ccc(Br)s1 | - | - | - | - | . | .
O=C(NCc1ccco1)C1CCCN1C(=O)NCc1ccccc1 (stereo not drawn) | - | - | - | - | - | -
COc1ccc(-c2nc3ccccc3c(=O)n2CC(C)C)cc1 | 98 | - | - | - | - | -
CC(C)c1ccc(N2C(=O)CC(NNC(=O)c3cccnc3)C2=O)cc1 (stereo not drawn) | 98 | - | - | - | - | -
O=C(Nc1ccncc1)c1cccc2ccccc12 | 49 | - | - | - | - | -
CCC(=O)/C=C1/Sc2ccccc2N1CC | - | - | - | - | . | .
Cc1ccc(NC(=O)CCCN2C(=O)/C(=C/C=C/c3ccccc3)SC2=S)cc1 | - | - | - | - | . | .
Fc1ccc(N2CCN(c3nnnn3-c3ccccc3)CC2)cc1 | - | - | - | - | . | .
COc1ccc(CC(=O)NC2CCSc3ccccc32)c(OC)c1 (stereo not drawn) | - | - | - | - | . | .
CN1C(=O)CCC(CCC(=O)O)(c2ccccc2O)C1=O (stereo not drawn) | - | - | - | - | . | .
Cc1cc(NS(=O)(=O)c2c(C(=O)N3CCOCC3)c(C)n(C)c2C)ccc1Br | 45.0 | - | - | - | - | -
C=C(C)C(=O)N1CC2(CC(c3cccc(NC(=O)/C=C\C=C/C)c3)=NO2)C[C@H]1C(N)=O (stereo partly drawn) | - | - | - | - | . | .
COC(=O)c1ccc2c(c1)nc(C)n2CCO | - | - | - | - | . | .
COc1ccc(OC)c(S(=O)(=O)N2CCN(c3c(C)cccc3C)CC2)c1 | 95 | - | - | - | - | -
